Reference: PubChem BioAssay AID504465 (National Center for Advancing Translational Sciences (NCATS), 2011)
Out of some 2,100 compounds screened, about 210 (10%) were called active. Not shown: some 53% with an inconclusive outcome. Calls follow the shape of the dose curve; as a rule, active = well fitted inhibition curve with a large enough effect; inconclusive = small, poorly fitted or top-dose-only effect, or effect the other way; inactive = no such curve, though single readings can be large or run the other way. This is one part of the list.

assay: IN Cell qHTS Assay for Inhibitors of the mTORC1 Signaling Pathway in MEF (Tsc2-/-, p53-/-) Cells: Sytravon; conditions: phospho-rpS6 immunofluorescence, 24 h; series mostly up to 38.3 µM; also: nearly all actives have a fitted effect of over 60% in size
Description: NIH Molecular Libraries Probe Production Centers Network [MLPCN] NIH Chemical Genomics Center [NCGC] MLPCN Grant: NS059428-01 Assay Submitter (PI): Blenis, John; Hoffman, Greg; Harvard University NCGC Assay Overview: Thee mammalian target of rapamycin (mTOR) is an intracellular serine/threonine kinase Aberrant regulation of mTOR signaling plays a causative role in a number of human diseases, including cancer, benign tumors such as lymphangioleiomyomatosis (LAM) and Tuberous Sclerosis Complex (TSC), and metabolic diseases such as diabetes and obesity. This project aims to identify inhibitors of ribosomal protein S6 (rpS6) phosphorylation. The phosphorylation of rpS6 is a key event downstream of mTOR activation. The assay uses a phospho-specific antibody of phospho-rpS6 to detect inhibitors of mTOR activation. Mutations in the Tsc1 and Tsc2 genes are the underlying genetic lesions responsible for TSC, causing constitutive activation of the mTORC1 pathway and leading to profound effects on cell metabolism. Aberrant metabolism in cancer has recently received significant attention as a target to develop therapeutic agents in the treatment of cancer1. As Tsc2-/- cells have lost the ability to respond to energy and growth factor deprivation, these cells are unable to properly down regulate cellular biosynthetic processes in response to metabolic stress, and are thus extremely sensitive to glucose deprivation-induced death.2 A central goal of this project is to explore the unique cell survival and metabolic properties of cells with Tsc1 or Tsc2 by screening for compounds that selectively target the Tsc2-/- MEFs by screening both Tsc2-/- and WT MEF cell lines. We hope to better understand these aspects of TSC physiology in order to exploit them for therapeutic benefit.
NCGC IN Cell Assay Protocol: For quantitative high throughput analysis of mTORC1 signaling, we developed a cell-based assay for immuno-fluorescence based detection of rpS6 phosphorylation on the Acumen Explorer that will be used a platform for the primary small molecule screen. Mouse embryonic fibroblasts (MEFs) are cultured in 1536-well plates using DMEM + 10% FBS. Twenty-four hrs after plating, test compounds (solubilized in DMSO) are delivered and incubated with the cells for 24 hrs at 37 degree Celsius. Following the incubation, media with compound is aspirated and the cells are fixed in 4% paraformaldehyde (PFA) containing PBS + 0.2% TX-100. Next, PFA is aspirated, cells are washed two times with PBS plus 0.2% TX-100 and the cells are blocked for 1 hr at room temperature (blocking buffer: LiCOR Blocking Buffer plus 0.2% TX-100). This is followed by aspiration and staining with Alexa-488 conjugated-phospho-rpS6 Ser235/236 antibody for 2 hours at room temperature (Cell Signaling Technology # 4803, 1:50 dilution in blocking buffer). Cells are washed two times with PBS plus 0.2% TX-100, and stained with 10 uM propidium iodide (PI) for 20-25 minutes for cell number measurement (1:500 dilution of Hoescht staining is also added for IN Cell imaging). Active wells which are selected (based on Acumen results) are imaged on the IN Cell 1000 (GE Healthcare) using the D360/40X and HQ480/40X excitation filters for the Hoechst and Alexa-488 cytoplasmic stains, respectively. The fluorescence emission filters used were HQ460/40M and HQ535/50M for the Hoechst and Alexa-488 cytoplasmic stains, respectively. The normalized phospho-S6 staining is calculated as the ratio of […] for the single concentration rapamycin control (7.5 nM) and DMSO columns. […] Inhibition of the pathway is defined based on the normalized phospho-S6 intensity in rapamycin treated cells. Each treatment is reported as the % positive cells in the well, where thresholds are defined by selecting wells with the highest and lowest signal and differentiating between the % non-active and % active populations. […]
Potency is read from the fitted curve at half-maximal effect.

Potency, active:
COc1cccc(-c2nnc3sc(CN4CCCCC4)cn23)c1 14.7 µM, COc1ccc(-c2nc(CN3CCC(C(=O)NCCCN4CCN(c5ccccc5F)CC4)CC3)c(C)o2)cc1OC 13.1 µM, Cc1ccccc1OCC(O)Cn1c(=N)n(CCN2CCCCC2)c2ccccc21 (stereo unspecified) 5.85 µM, CCN1CCN(c2cc(C)c3cc(NC(=O)c4cc(Cl)ccc4OC)ccc3n2)CC1 2.93 µM, CN1CCN(C2(CNC(=O)COc3ccc(C(C)(C)C)cc3)CCCCC2)CC1 14.7 µM, Cc1cc(C)c2c(CC(=O)N(Cc3ccc(N(C)C)cc3)Cc3ccco3)coc2c1 6.56 µM, Cc1ccc(-n2ncc(C(=O)NCCCN3CCc4ccccc4C3)c2C2CCN(C(=O)OC(C)(C)C)CC2)cc1C 20.7 µM, CCC1CCc2nc3sc(C(=O)Nc4ccc(C)cc4)c(N)c3cc2C1 (stereo unspecified) 5.21 µM, Cc1cccc(-n2ncc3c(Nc4c(C)cc(C)cc4C)ncnc32)c1 3.69 µM, CCCCS(=O)(=O)c1oc(-c2cccs2)nc1S(=O)(=O)c1ccc(F)cc1 3.69 µM, COc1ccccc1C(=O)Nc1sc(Nc2ccccc2)nc1C(N)=O 18.5 µM, CCCCS(=O)(=O)c1nc(-c2ccc(Br)cc2)cc(-c2ccccc2)c1C#N 3.29 µM, CCn1c(=N)n(CCOc2ccc(Br)cc2)c2ccccc21 6.56 µM, COc1ccc(/C=C/C(=O)Nc2ccc3nc4c(c(Nc5ccc(OC)c(OC)c5)c3c2)CCCC4)cc1 3.69 µM, CCOc1ccc(S(=O)(=O)N(C(=O)c2ccncc2)c2ccc3oc(C)c(C(=O)OC)c3c2)cc1 3.29 µM, CN(C)c1ccc(NC(=O)Cn2cc(S(=O)(=O)Cc3ccccc3Cl)c3ccccc32)cc1 10.4 µM

Potency, inactive:
CCOC(=O)Cn1c(=O)n(-c2ccccc2OC)c2nc(-c3ccccc3F)nc(C(N)=O)c21, CCCC(=O)C1=C(c2ccc(C)cc2)N(C(=O)CCC)n2cnnc2S1, CCOc1ccc(NC(=O)CSc2c3c(nc4ccccc24)CCCC3)cc1, CCOc1ccc(-c2nonc2NC(=O)c2oc3ccc(CC)cc3c2C)cc1, O=C(C1CCC(CNS(=O)(=O)c2ccc(Br)s2)CC1)N1CCN(c2ccccc2)CC1 (stereo unspecified), O=C(Nc1ccc(Br)cc1)c1cc(S(=O)(=O)NC2CCCC2)ccc1F, COc1ccc(NC(=O)c2c(C)oc3ccc(O)c(CN4CCN(Cc5ccccc5)CC4)c23)cc1Cl, CC1CCN(S(=O)(=O)c2ccc3nc(Nc4cccc(C(F)(F)F)c4)ccc3c2)CC1, CCN(C(=O)CN1C(=O)c2ccccc2Sc2ccc(C(=O)OC)cc21)c1cccc(C)c1, CCN1C(=O)C(O)(c2c(C)[nH]c3ccccc23)c2ccccc21 (stereo unspecified), CCN(CC)CCNC(=O)c1cn(CCOC)c(=O)c2c1c1ccccc1n2C, COc1ccccc1C(=O)Nc1cccc(OCc2cc(=O)n3ccccc3n2)c1, COc1cccc(-c2noc(CCCC(=O)NCc3ccco3)n2)c1, COc1ccc(-c2nc(SCC(=O)Nc3ccc4c(c3)OCO4)c(-c3ccc(OC)cc3)[nH]2)cc1, Cc1cccc(OCC(=O)Nc2ccccc2OCc2cc(=O)n3ccccc3n2)c1, CCc1ccccc1NC(=O)CCNS(=O)(=O)c1ccc2c(c1)CCN2C(=O)C1CC1, CCc1ccc(N=C2NC(=O)CC(C(=O)Nc3ccc(OC)cc3)S2)cc1 (stereo unspecified), COc1cccc(NC(=O)Nc2ccc3nc(N4CCN(C)CC4)cc(C)c3c2)c1, CCOC(=O)N1CCc2c(sc3c2C(=O)NC(c2cc(OC)c(OC)c(OC)c2)N3)C1 (stereo unspecified), CCOC(=O)c1c(C)[nH]c(CCC(=O)Nc2cc(C)cc(C)c2)c1C, COc1ccc(-c2ccc(CCC(=O)O)n2-c2cc(Cl)ccc2O)cc1, Cc1ccc2occ(CC(=O)N(Cc3ccc(Cl)cc3)Cc3ccco3)c2c1, O=c1c(-c2cc(-c3ccc(F)cc3)nc3c2COc2ccc(Cl)cc2-3)coc2ccc(F)cc12, O=C(Nc1ccc(F)cc1)Nc1nnc(SCC(=O)N2CCCCC2)s1, CCOc1ccc(OCC)c(NC(=O)Cn2nc(CC)n3c(cc4sccc43)c2=O)c1, COC(=O)c1c(-c2ccc(Cl)cc2)noc1N1CCN(c2cccc(C(F)(F)F)c2)CC1, COc1ccccc1Nc1nn2c(=O)c3ccc(C(=O)NCCC4=CCCCC4)cc3nc2s1, COc1ccc(Nc2c3c(nc4nncn24)CCC3)cc1OC, CCCCNC(=O)c1cc(-c2cccnc2)nc2ccc(S(=O)(=O)NCCCC)cc12, Cc1ccc(-c2cnc(NCc3ccc(C(F)(F)F)cc3)n2C)cc1, Cc1cc(=O)n(CC(=O)N2CCN(c3ccccc3F)CC2)c2c1c(C)nn2C, Cc1c(C(=O)Nc2cccc(F)c2)oc2c1-c1nn(Cc3c(F)cccc3Cl)cc1CC2, CN(C)c1ccc(/C=C(\C#N)c2nc(-c3ccc(Cl)c(Cl)c3)cs2)cc1, O=C(NCCc1ccc(F)cc1)C(=O)NCC(c1cccs1)S(=O)(=O)c1ccc(Cl)cc1 (stereo unspecified), CCN(CCCNC(=O)c1cc2c(=O)[nH]c3ccccc3c2s1)c1ccccc1, O=C(NCc1ccc(Cl)cc1Cl)c1cccc(N2CCCS2(=O)=O)c1, CC(C)c1cnc2c(c1SCC(=O)c1ccc(Cl)cc1)c(=O)n(C)c(=O)n2C, CC(C)(C)c1ccc(Oc2nc3ccccn3c(=O)c2/C=C(\C#N)c2nc3ccccc3[nH]2)cc1, Cc1cncn1CCc1nc2c3ccccc3nc(SCC(=O)Nc3ccccc3F)n2n1, CCN1CCc2nc3sc(C(=O)Nc4cccc(Cl)c4C)c(N)c3cc2C1, CCOc1ccc(OCC)c(NS(=O)(=O)c2ccc(-c3coc(C)n3)cc2)c1, COc1cc(/C=C/c2nc(C#N)c(N3CCCCCC3)o2)cc(OC)c1OC, CCc1ccc(NC(=O)c2ccc(F)c(S(=O)(=O)NCc3ccc(Cl)c(Cl)c3)c2)cc1, CCCCNC(=O)CSc1nc2n[nH]c(C)c2c(=N)n1-c1cccc(Cl)c1C, Cc1nnc(SCC(=O)NCc2ccccc2F)c2nn(-c3ccc(Cl)cc3)c(C)c12, COc1ccc(-c2nc3cc(C(C)C)ccc3o2)cc1NC(=O)c1ccccc1[N+](=O)[O-], Cc1ccc(NC(=O)c2cc(S(=O)(=O)NC3CCCCC3)ccc2F)cc1Cl, Cc1cc(Cl)ccc1NC(=O)C1CCCN1S(=O)(=O)c1ccc2c(c1)CCCC(=O)N2 (stereo unspecified), O=C(CCCn1ccc2cc(S(=O)(=O)N3CCCC3)ccc21)NCc1ccc(Cl)cc1, O=c1oc2ccccc2cc1-c1cn2cc(Cc3ccccc3F)sc2n1, O=C(NCCSc1c(-c2ccc(F)cc2)[nH]c2ccccc12)c1ccc(S(=O)(=O)N2CCOCC2)cc1, C#CCOc1c(Br)cc(C2C(C(=O)OC)=C(C)NC3=C2C(=O)c2ccccc23)cc1OCC (stereo unspecified), CCOC(=O)c1c(C)[nH]c(CCC(=O)NCc2ccc(OC)cc2OC)c1C, COc1ccc(NC(=O)Cn2c(=O)n(CCCC(=O)NCc3ccccc3OC)c(=O)c3ccccc32)cc1Cl, O=C(NCCCc1nc2ccccc2n1Cc1ccccc1F)c1ccco1, CCOc1ccc(-n2nc(CO)c(C(=O)NCc3cccs3)n2)cc1, Cc1ccc(C)c(N2CCN(C(=O)C3CCN(c4nc5ccc(C)cc5[nH]4)CC3)CC2)c1, Cc1ccc(CN2CCC(CNC(=O)Nc3ccc(Cl)cc3)C2)cc1 (stereo unspecified), CCOc1ccc(NC(=O)Cn2ccn(-c3ccc(F)c(F)c3)c(=O)c2=O)cc1, O=C(CCCCn1c(=O)[nH]c2ccsc2c1=O)N1CCN(c2cccc(Cl)c2)CC1, CC(C)C(=O)OC1=CN(Cc2ccccc2)S(=O)(=O)c2ccccc21, Cc1ccccc1CNCCCSc1nnnn1-c1ccccc1, CCN1CCc2c(sc(NC(=O)c3ccc(S(=O)(=O)N4CCCC(C)C4)cc3)c2C(=O)OC)C1 (stereo unspecified), COc1ccc(Cn2c(C(=O)O)c(CNCCc3cccs3)c3ccc(OC)cc32)cc1, Cc1cccc(-n2c(C)nc3cc(C(=O)NC4CCCCCC4)ccc32)c1, CCOc1ccccc1NC(=O)CN1C(=O)C(=O)c2ccccc21, Cc1cccc(C(=O)Nc2c(-c3ccc(F)cc3)nc3ccccn23)c1, COc1ccc(Cl)cc1NC(=O)CCn1nc(C)cc1C, COc1cc(C(=O)Nc2cc(C)c(O)c(-c3nc4ccccc4s3)c2)cc(OC)c1OC, NS(=O)(=O)c1ccc(CCNC(=O)C2COc3ccccc3C2)cc1 (stereo unspecified), CC(C)c1ccc(CNCCSc2nnnn2C)cc1, CCCN1C(=O)C(Cc2nc3ccccc3c(=O)n2CC)c2cc(Br)ccc21 (stereo unspecified), Cc1ccc(NC(=O)c2c(C)oc3ccc(O)c(CN4CCCCC4)c23)c(C)c1, COCCn1c(=O)[nH]c2cc(C(=O)N3CCN(c4ccc(Cl)cc4)CC3)ccc2c1=O, Cc1c(Cl)cccc1NC(=O)NCc1c(-n2cccc2)sc2c1CCCC2
